Among all 340,000 compounds or so, about 730 (0.21%) were called active.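 How the source made its calls: active means inhibition above the mean over all tested compounds plus 3 SD (cut at about 21% in these data); inactive means the rest.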 Many of the other results were omitted from the sample, so actives are more common in it than they were.

As usually defined, the inhibition is the change of the read-out against control, counted positive when it falls.

Chain of Toll-like receptor 9 (Homo sapiens) + Myeloid differentiation primary response protein MyD88 (Homo sapiens) (Q99836 whole entry, looked up): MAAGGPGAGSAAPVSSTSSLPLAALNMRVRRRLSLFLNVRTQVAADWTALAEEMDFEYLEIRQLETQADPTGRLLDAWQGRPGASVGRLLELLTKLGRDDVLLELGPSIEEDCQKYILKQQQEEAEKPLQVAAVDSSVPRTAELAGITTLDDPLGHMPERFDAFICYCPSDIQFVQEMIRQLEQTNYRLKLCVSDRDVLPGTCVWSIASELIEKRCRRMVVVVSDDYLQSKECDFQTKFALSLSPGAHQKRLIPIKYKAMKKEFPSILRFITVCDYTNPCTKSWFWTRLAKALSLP
Chain of Toll-like receptor 9 (Homo sapiens) + Myeloid differentiation primary response protein MyD88 (Homo sapiens) (Q9NR96 whole entry, looked up): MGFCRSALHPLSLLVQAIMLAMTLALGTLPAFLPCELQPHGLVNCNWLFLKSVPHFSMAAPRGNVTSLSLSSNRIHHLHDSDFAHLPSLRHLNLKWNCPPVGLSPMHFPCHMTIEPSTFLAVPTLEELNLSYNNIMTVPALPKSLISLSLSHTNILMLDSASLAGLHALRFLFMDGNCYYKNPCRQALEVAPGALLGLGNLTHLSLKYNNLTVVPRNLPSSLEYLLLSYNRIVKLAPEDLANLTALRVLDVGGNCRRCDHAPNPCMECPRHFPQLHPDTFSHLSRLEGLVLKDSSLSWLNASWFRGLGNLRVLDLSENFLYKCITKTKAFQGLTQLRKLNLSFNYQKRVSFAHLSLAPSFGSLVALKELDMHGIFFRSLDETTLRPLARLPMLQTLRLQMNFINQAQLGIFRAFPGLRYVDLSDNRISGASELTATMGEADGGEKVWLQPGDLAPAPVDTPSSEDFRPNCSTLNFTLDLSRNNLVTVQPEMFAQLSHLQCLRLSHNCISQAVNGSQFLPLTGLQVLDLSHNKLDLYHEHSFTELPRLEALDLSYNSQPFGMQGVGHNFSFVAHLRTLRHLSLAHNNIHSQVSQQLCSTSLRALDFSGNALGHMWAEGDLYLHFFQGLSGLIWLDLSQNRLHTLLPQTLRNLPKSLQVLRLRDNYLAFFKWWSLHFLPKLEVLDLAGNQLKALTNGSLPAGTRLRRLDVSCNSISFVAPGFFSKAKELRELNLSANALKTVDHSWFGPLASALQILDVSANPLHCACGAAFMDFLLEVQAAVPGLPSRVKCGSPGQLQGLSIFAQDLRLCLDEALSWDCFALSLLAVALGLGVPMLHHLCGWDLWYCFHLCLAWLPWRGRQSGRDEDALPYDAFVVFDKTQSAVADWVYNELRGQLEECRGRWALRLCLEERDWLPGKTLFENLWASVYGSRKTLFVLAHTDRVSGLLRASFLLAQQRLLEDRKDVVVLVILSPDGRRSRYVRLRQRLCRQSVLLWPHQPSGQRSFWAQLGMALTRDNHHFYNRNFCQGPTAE

This assay concerns the target Toll-like receptor 9 (Homo sapiens) + Myeloid differentiation primary response protein MyD88 (Homo sapiens) (UniProt Q9NR96+Q99836). Nature of the assay: inhibitors of TLR9-MyD88 association in cells, primary screen, cell-based, CHO, BLA complementation, fluorescence (AID 504734).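 Further: 0% = DMSO only wells and 100% = clavulanate BLA inhibitor control wells.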 The note with it: CHO BLA complementation TLR9-MyD88, CCF4 FRET ratio; at 4.98 µM; hits give high values.
Turning to `NS(=O)(=O)c1ccc(CNC(=O)c2cc(S(=O)(=O)N3CCOCC3)ccc2N2CCCC2)cc1`, the inhibition is -5.7% (inactive).

Take `CCOC(=O)C(C(=O)c1ccccc1)C(c1ccccc1)c1nccc2ccccc12` (centres undefined): the inhibition was -3.27% (inactive). Take `CC(C)N=C1CCCC1C(=S)SSC(=S)C1CCCC1=NC(C)C` (centres undefined): the inhibition was 6.42% (inactive). In the case of `Cc1cccc(CS(=O)(=O)c2ncc(Cl)c(C(=O)Nc3ccc(F)cc3)n2)c1`, the inhibition is 35.3% (active).

Regarding `C[C@H]1Cn2cnc(C(=O)N[C@H](C)c3ccccc3)c2C(=O)N1`, the inhibition was -9.33% (inactive). Regarding `COCOCCn1cc(CN2CCS(=O)(=O)N(Cc3ccc(-c4ccc(OC)cc4)cc3)C(CC(C)C)C2=O)nn1` (centres undefined), the inhibition was -1.5% (inactive). For the compound `C#Cc1cc(N2CCN(C(=O)c3ccoc3)CC2)n2nc(-c3cccc(Cl)c3)cc2n1`, the inhibition was 5.91% (inactive). `NC(=O)c1ccc(NC(=O)COC(=O)c2c3c(nc4ccccc24)/C(=C\c2ccc4c(c2)OCO4)CCC3)cc1`: the inhibition is 8.83% (inactive). In the case of `NC1=CC(=O)C(=O)c2cccnc21`, the inhibition was -3.3% (inactive). Consider `Cc1nc2ccccc2nc1CC(O)(c1ccccc1)c1ccccc1`, for which the inhibition is 2.03% (inactive). Turning to `Fc1ccc(N2N=C(c3cccs3)CC2c2ccco2)c(F)c1` (centres undefined), the inhibition was 1.6% (inactive). Turning to `Cc1ccc(-c2ccc(CN3C(C(C)C)C(=O)N(Cc4cn(CCC5OCCCO5)nn4)CCS3(=O)=O)cc2)cc1` (centres undefined), the inhibition is -5.52% (inactive). Then `CN(Cc1ccccc1)C(=O)CCC1CCN(C(=O)c2ccco2)CC1`, with 0.05% (inactive). On to `CCn1c(SCC(=O)N2CCCC2=O)nc2ccccc21`, for which the inhibition is -8.17% (inactive). For `CC(=O)c1ccccc1NC(=O)COC(=O)C1COc2ccccc2O1` (centres undefined), the inhibition was 2.77% (inactive). Regarding `O=C(O)C1CCCN1c1nc(Cl)ccc1[N+](=O)[O-]` (centres undefined), the inhibition was -12.8% (inactive).

Take `Cc1ccc2cccc([N+](=O)[O-])c2n1`: the inhibition was 4.24% (inactive). On to `CCOC(=O)c1c(NC(=O)COC(=O)c2ccc(S(=O)(=O)C(F)F)cc2)sc(C(=O)N(C)C)c1C`, for which the inhibition is -11.2% (inactive). For the compound `COc1cc(C(=O)OCCCN2CCOCC2)cc(OC)c1OC`, the inhibition is 1.8% (inactive). Consider `CCCc1cc(=O)oc2c(C)c(OCC(=O)Nc3ccccn3)ccc12`, for which the inhibition is 6.85% (inactive). `O=C1CCC(C(=O)OCC(=O)Nc2ccc(OC(F)F)cc2)=NN1`: the inhibition was -4.91% (inactive). Then `COc1ccc(OC)c(N=Cc2c(O)[nH]c3ccccc23)c1`, with 41.1% (active). Regarding `Cc1ccc(S(=O)(=O)N2C[C@@H](C)[C@]3(C2)[C@H](O)[C@H](OC(=O)NCc2ccccc2)C[C@H]2C(=O)N(c4ccccc4)C(=O)[C@H]23)cc1`, the inhibition is -1.46% (inactive). Then `CCN(CC(=O)Nc1ccc(NC(C)=O)cc1)C(=O)C1CC(=O)N(c2ccc3c(c2)OCCO3)C1` (centres undefined), with -3.12% (inactive); and `CS(=O)(=O)c1sc2nc(-c3ccccc3)cc(-c3ccccc3)c2c1N`, with 21.5% (active); and `O=C(Nc1ccc2ccccc2c1)Nc1ccc2snnc2c1`, with 22.2% (active). Regarding `N#CCCN(C(=O)Nc1ccc(Cl)c(Cl)c1)C1CCCCC1`, the inhibition is 8.97% (inactive). As for `Cc1ccc(CS(=O)(=O)c2ncc(Cl)c(C(=O)Nc3nnc(C)s3)n2)cc1`, the inhibition was 12.2% (inactive).

Regarding `O=C(COC(=O)c1c2c(nc3ccccc13)/C(=C\c1cccs1)CCC2)Nc1ccccc1Cl`, the inhibition is 22% (active). Turning to `O=C(Nc1ccc(F)cc1)c1ccc(S(=O)(=O)NCc2cccnc2)cc1`, the inhibition is -9.53% (inactive). Consider `O=C(COC(=O)c1c2c(nc3ccccc13)CCCC2)c1ccc(Br)s1`, for which the inhibition was -5.16% (inactive). The figure for `CNC(=S)N/N=C/c1ccc(OCc2ccccc2)c(Br)c1` is 29.9% (active). Consider `O=C(O)c1ccccc1Cc1ccc(F)c2ccccc12`, for which the inhibition was 0.89% (inactive). `O=C(Nc1cccc2ccccc12)NC1CC1`: the inhibition is 2.15% (inactive). Consider `COc1cccc(C(=O)OCc2cc(=O)oc3c(C)c(C)ccc23)c1OC`, for which the inhibition was -5.33% (inactive). As for `NS(=O)(=O)c1ccc(NC(=O)COC(=O)c2ccco2)cc1`, the inhibition is -0.62% (inactive).

As to `Oc1ccc2ccc3cccc[n+]3c2c1`, the inhibition is 30.4% (active).

In the case of `CCN1CCN(CCNC(=O)c2ccc3c(c2)NC(=O)/C(=C\c2cccc(Cl)c2)S3)CC1`, the inhibition is 13.2% (inactive). Then `CC(OC(=O)c1ccc(NC(=O)CC#N)cc1)C(=O)Nc1ccc(S(=O)(=O)N2CCCC2)cc1` (centres undefined), with 0.94% (inactive).

For the compound `S=C(Nc1ccccc1)Nc1ccc2ccccc2c1`, the inhibition was -11.2% (inactive). The figure for `COc1ccc(C2CC(c3cccs3)=NN2c2nc(C)c(C(C)=O)s2)cc1OC` (centres undefined) is -3.47% (inactive); for `O=C(CNC(=O)OCc1ccccc1)Oc1cc2oc(=O)cc(-c3ccccc3)c2cc1Cl` it is 27.3% (active). On to `COc1cc(C(=O)N2CCN(C)CC2)cc(OC)c1OC`, for which the inhibition is 8.16% (inactive). Take `C[C@@H]1CN([C@@H](C)CO)S(=O)(=O)c2ccc(-c3ccc(C(=O)N(C)C)cc3)cc2O[C@@H]1CN(C)Cc1ccccc1C(=O)O`: the inhibition is -6.78% (inactive). Regarding `C[C@H]1CN([C@@H](C)CO)C(=O)CCCn2cc(nn2)CO[C@@H]1CN(C)S(=O)(=O)c1cccs1`, the inhibition was -3.23% (inactive). `C[C@H](O)[C@@H]1C(=O)N2CCc3c([nH]c4ccccc34)[C@@H]2C[C@@H]1N(C)C(=O)Nc1ccc(F)cc1`: the inhibition is -0.01% (inactive). With `O=[N+]([O-])c1ccc(N=NNc2ccc([N+](=O)[O-])cc2)cc1`, the inhibition is -10.5% (inactive). Consider `COc1cc2[nH]c(O)c(C=O)c2cc1OC`, for which the inhibition is -8.58% (inactive). With `CC1(C)CCc2nc(SCc3ccccc3)c(C#N)cc2C1`, the inhibition is -6.7% (inactive). Consider `C[C@H](CO)N1C[C@H](C)[C@@H](CN(C)C(=O)C2CCCCC2)OCc2cnnn2CCCC1=O`, for which the inhibition is 1.13% (inactive).

In the case of `CCCCCCn1c(=O)n2n(c1=O)C[C@]1(OC(=O)NCc3ccc(OC)c(OC)c3)CN(S(=O)(=O)c3ccc(C)cc3)C[C@]1(O)C2`, the inhibition was -2.87% (inactive). The figure for `CCOc1ccc(C2=CC(c3ccccc3)n3ncnc3N2)cc1` (centres undefined) is 33.7% (active); for `CCC1NC(=O)c2cccnc2-n2c1nc1ccc(C)cc1c2=O` (centres undefined) it is 8.64% (inactive). Consider `C[C@H]1CN([C@@H](C)CO)C(=O)CCCn2nncc2CO[C@@H]1CN(C)Cc1ccc(Oc2ccccc2)cc1`, for which the inhibition was 0.54% (inactive). In the case of `NS(=O)(=O)c1ccc(NC(=O)COC(=O)c2c3c(nc4ccccc24)/C(=C\c2ccc4c(c2)OCO4)CCC3)cc1`, the inhibition was 25.9% (active).

For `COc1ccc(NC(=O)CCCOc2ccc(C(C)=O)cc2)cc1S(=O)(=O)N1CCCCC1`, the inhibition was -6.11% (inactive). The figure for `CN1CCN(c2ccncc2S(=O)(=O)N2CCCC2)CC1` is 3.95% (inactive); for `Cc1ccccc1OCCOc1ccc([N+](=O)[O-])cc1/C=N/n1cnnc1` it is -3.95% (inactive).

As for `O=C(CNC(=O)c1ccc(-c2ccccc2)cc1)OCc1ccc(Cl)cc1`, the inhibition was -3.72% (inactive). Then `Cn1nc(N)c2ncc(C(Cl)(Cl)Cl)nc21`, with -17.4% (inactive); and `COc1ccc(CCNC(=O)CN(c2ccccc2)S(=O)(=O)c2ccccc2)cc1`, with 0.66% (inactive).

For `CCOc1cc(/C=N/NC(=O)c2c(C)nc3ccc(Cl)cn23)ccc1O`, the inhibition was -2.46% (inactive). Consider `CNC(=O)C1CN(C(=O)c2cccc(S(=O)(=O)N3CCc4ccccc43)c2)c2ccccc2O1` (centres undefined), for which the inhibition is 2.33% (inactive). Regarding `Cn1ncc([N+](=O)[O-])c1C(=O)Nc1cc(Cl)ccc1Cl`, the inhibition is -11.5% (inactive). Then `COc1ccc(-c2cnc(SCCNC(=O)c3ccc4c(c3)OCO4)[nH]2)cc1`, with -7.86% (inactive); and `C[C@H](CO)N1C[C@H](C)[C@@H](CN(C)C(=O)c2cnccn2)Oc2ncc(Br)cc2C1=O`, with -6.82% (inactive); and `O=C(NCCCNCc1ccccc1)c1ccc(/C=N/O)nc1`, with -3.77% (inactive). Regarding `O=C(Cc1ccc([N+](=O)[O-])cc1)NCCS(=O)(=O)N1CCN(c2ccccc2)CC1`, the inhibition was 12.1% (inactive). With `Cc1cc2oc(=O)cc(CN3CCN(Cc4ccccc4)CC3)c2cc1C`, the inhibition is -18.4% (inactive).

`COc1ccc(NC(=O)CSc2nnnn2-c2cccc(OC)c2)cc1`: the inhibition was 13.5% (inactive). In the case of `C[N+](C)(C)CCNC(=O)c1cc[n+](Cc2ccccc2)c(/C=N/O)c1`, the inhibition is 22.8% (active).

For `Cc1cc2oc3ccc(NCCC4CCCN4C)cc3c(=O)c2cc1C` (centres undefined), the inhibition was 24.9% (active). As to `CC(=O)N(C1=C(Cl)C(=O)c2ccccc2C1=O)c1ccc(C(=O)O)cc1`, the inhibition was -8.51% (inactive). For the compound `O=[N+]([O-])c1ccc(C(S(=O)(=O)Cc2ccccc2)S(=O)(=O)Cc2ccccc2)cc1`, the inhibition is 2.65% (inactive).

In the case of `Cc1cc(C)cc(OCC(=O)NNC(=O)CCN2C(=O)c3ccccc3C2=O)c1`, the inhibition was -3.37% (inactive). For `CC1CN(Cc2ccccc2)C(=S)NC1=O` (centres undefined), the inhibition was -6.13% (inactive).

For the compound `CCOC(=O)C=Cc1ccc(C(=O)OCC)[nH]1`, the inhibition is 5.14% (inactive). As for `C[C@@H]1CN([C@@H](C)CO)C(=O)c2cc(Br)cnc2O[C@@H]1CN(C)C(=O)C1CCCCC1`, the inhibition is 4.79% (inactive). For `O=C(CSc1ccc(Cl)cc1)NC1CC1`, the inhibition was -15.8% (inactive). The figure for `Cc1cccc2cc3c(N)c(C(=O)N4CCCc5ccccc54)sc3nc12` is 32.5% (active); for `O=C(CCN1CCN(C/C=C/c2ccccc2)CC1)Nc1ccccc1Cl` it is 2.63% (inactive).

For the compound `Cc1cccc(NC(=O)c2nc(S(=O)(=O)Cc3ccccc3)ncc2Cl)c1`, the inhibition is 48.7% (active). For the compound `Cc1cc(C)cc(NC(=O)CCN2C(=O)c3ccccc3C2=O)c1`, the inhibition was -4.31% (inactive). Regarding `Brc1ccc(C2=CC(c3ccco3)n3ncnc3N2)cc1` (centres undefined), the inhibition is 30.4% (active).

`COc1ccc(/C=C/C(=O)OCC(=O)NC2CCCCCC2)cc1OC`: the inhibition was -1.25% (inactive).

For `Cc1cc(C)nc(SCc2cn3c(C)cc(C)nc3n2)n1`, the inhibition was -17% (inactive). For `O=[N+]([O-])c1cccc(/C=N/Nc2ncc(Br)cn2)c1`, the inhibition was -10.4% (inactive). Turning to `Nc1c(C(=O)c2cccs2)sc2nsc(SCCN3CCCCC3)c12`, the inhibition was 31.4% (active). Turning to `COc1ccc([C@H]2C[C@@H](n3cc(COC(=O)c4ccccc4)nn3)[C@H](O)CN2C(=O)c2cccs2)cc1`, the inhibition is -6.05% (inactive).

Source of the values: PubChem BioAssay AID504734 (The Scripps Research Institute Molecular Screening Center, 2011).
